According to PubChem BioAssay (EPA / NIEHS):
Where “and” joins values, the source holds several entries; their conditions need not be identical. Identical values can stand only once. Results filed as inconclusive are left out. More than one record can exist for a structure, and the calls need not agree. Calls of active or inactive are those of the source. The calls were made as follows, unless noted: active = hit-call score of the fitted dose curve at least 0.9, where 1 is the maximum; inactive = score below 0.9.

Tests used:
[1] = CCTE_Shafer_MEA_dev_firing_rate_mean: CCTE's Neural Network Formation Assay for Mean Firing Rate, Shafer Lab (AID 2284031);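 as to AC50: curve fitted for loss of firing so AC50 reflects decreased mean firing rate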
Summary of the method: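 Developing rat cortical networks on MEA plates undergo 12-day compound exposure. Firing frequency, averaged across active electrodes, is integrated as area under the curve over four recording days, referenced to DMSO.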

[2] = CCTE_Shafer_MEA_dev_per_burst_spike_percent: CCTE's Neural Network Formation Assay for Percent of Spikes in a Burst, Shafer Lab (AID 2284032);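 as to AC50: fitted as a decrease in burst spike percentage below DMSO baseline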
Summary of the method: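 Rat primary cortical neurons on 16-electrode MEA wells, dosed from plating day 0 for 12 days with renewal on DIV 5 and 9; spikes-in-bursts percentage averaged over bursting electrodes, collapsed as AUC across days 5, 7, 9, 12; loss direction versus DMSO.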

[3] = CCTE_Shafer_MEA_dev_active_electrodes_number: CCTE's Neural Network Formation Assay for Number of Active Electrodes, Shafer Lab (AID 2284040; active = hit-call score of the fitted dose curve at least 0.9, where 1 is the maximum;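 as to AC50: potency for loss of active electrodes versus DMSO so lower counts are hits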)
Summary of the method: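 Rat cortical primary cultures, 1.5 x 10^5 cells/well, PEI-coated MEA, laminin drop. Continuous exposure DIV 0–12; full media/compound change DIV 5, 9. Readout: electrodes with mean firing ≥5 spikes/min; AUC across days; loss vs DMSO.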

[4] = CCTE_Shafer_MEA_dev_bursting_electrodes_number: CCTE's Neural Network Formation Assay for Number of Bursting Electrodes, Shafer Lab (AID 2284043; active = hit-call score of the fitted dose curve at least 0.9, where 1 is the maximum;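 as to AC50: potency is for loss of bursting electrodes relative to DMSO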)
Summary of the method: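 Read-out is the per-well number of electrodes bursting at least once every 2 minutes, recorded on days 5, 7, 9 and 12 and collapsed by trapezoidal area under the curve. Cultures were primary rat cortical neurons on MEA plates, treated continuously from plating.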

[5] = CCTE_Shafer_MEA_dev_per_burst_interspike_interval: CCTE's Neural Network Formation Assay for Burst Interspike Interval, Shafer Lab (AID 2284044);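 also: mean spike spacing inside bursts as AUC over recordings on days 5 7 9 12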;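 as to AC50: potency for a decrease of within-burst interspike interval below DMSO level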
Summary of the method: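 Spontaneous activity of maturing rat cortical networks is recorded on DIV 5, 7, 9 and 12 under chronic compound exposure beginning at plating. Endpoint: burst interspike interval well-mean, collapsed into trapezoidal AUC and fitted in the negative direction relative to DMSO.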

[6] = CCTE_Shafer_MEA_dev_burst_duration_mean: CCTE's Neural Network Formation Assay for Mean Burst Duration, Shafer Lab (AID 2284045);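 as to AC50: curve fitted for loss meaning shorter burst duration than DMSO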
Summary of the method: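 Read-out: average first-to-last-spike interval within single-electrode bursts, averaged over bursting electrodes per well, then summarised as area under the curve across days 5, 7, 9 and 12. Developing rat cortical networks were exposed from day 0.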

[7] = CCTE_Shafer_MEA_dev_interburst_interval_mean: CCTE's Neural Network Formation Assay for Mean Interburst Interval, Shafer Lab (AID 2284046);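 also: well-mean interburst interval of bursting electrodes as AUC over four recording days; curve fitted for decrease in interburst interval relative to DMSO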
Summary of the method: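 Network formation assay in primary rat cortical cultures, exposed from DIV 0 to 12. Mean interburst interval per well, integrated as AUC over four recordings.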

[8] = CCTE_Shafer_MEA_dev_inter_network_spike_interval_mean: CCTE's Neural Network Formation Assay for Mean Inter-network Spike Interval, Shafer Lab (AID 2284047)
Summary of the method: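 Compound was given at plating to primary rat cortical neurons and renewed with full medium changes on DIV 5 and 9. Extracellular activity was recorded on days 5, 7, 9, 12; AUC values were fitted for loss relative to DMSO control.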

[9] = CCTE_Shafer_MEA_dev_network_spike_number: CCTE's Neural Network Formation Assay for Number of Network Spikes, Shafer Lab (AID 2284048);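 also: synchronized bursts across electrodes counted on days 5 7 9 12 and integrated as AUC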;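 as to AC50: fit as a loss of signal meaning fewer network spikes than DMSO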
Summary of the method: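 Developing networks of primary rat cortical neurons are treated over 12 days starting at plating, with media and compound fully replaced on DIV 5 and 9. Network spike counts from four recording days are integrated as trapezoidal AUC.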

[10] = molecular target: Estrogen receptor (Homo sapiens) (UniProt P03372); assay: CCTE_Deisenroth_AIME_96WELL_LUC_Inactive: CCTE's 96-well Estrogen Receptor Transactivation Assay without AIME metabolic competence (ERTA luciferase; metabolism negative), Deisenroth Lab (AID 2284025; active = hit-call score of the fitted dose curve at least 0.9, where 1 is the maximum)
Summary of the method: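 VM7Luc4E2 breast cells, luciferase read 24 h after dosing with medium pre-incubated 2 h on alginate-water lids (metabolism negative). 10-point series 0.002–200 uM, single technical replicate, n≥4; fit relative to 17beta-estradiol.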

[11] = CCTE_Deisenroth_AIME_96WELL_CTox_Active: Cytotoxicity Assessment (CTOX) in CCTE's 96-well Estrogen Receptor Transactivation Assay with AIME metabolic competence (metabolism positive), Deisenroth Lab (AID 2284028; active = hit-call score of the fitted dose curve at least 0.9, where 1 is the maximum)
Summary of the method: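 Chemicals (0.002–200 uM) were first incubated 2 h with alginate-immobilized phenobarbital/beta-naphthoflavone-induced male rat liver S9; conditioned medium then went onto VM7Luc4E2 cells for 24 h, with viability read by protease-substrate fluorescence, fitted bidirectionally.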

[12] = CCTE_Deisenroth_AIME_96WELL_CTox_Inactive: Cytotoxicity Assessment (CTOX) in CCTE's 96-well Estrogen Receptor Transactivation Assay without AIME metabolic competence (metabolism negative), Deisenroth Lab (AID 2284029; active = hit-call score of the fitted dose curve at least 0.9, where 1 is the maximum)
Summary of the method: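 Chemicals (10-point series, 0.002-200 uM) were incubated 2 h with alginate-water microspheres lacking S9. The conditioned medium was then transferred onto VM7Luc4E2 cells for 24 h. Viability was measured by protease-substrate cleavage to a fluorescent probe, with loss of signal fitted bidirectionally; n≥4 experimental replicates.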

[13] = molecular target: Estrogen receptor (Homo sapiens) (UniProt P03372); assay: CCTE_Deisenroth_AIME_384WELL_LUC_Active: CCTE's 384-well Estrogen Receptor Transactivation Assay with AIME metabolic competence (ERTA luciferase; metabolism positive), Deisenroth Lab (AID 2284030; active = hit-call score of the fitted dose curve at least 0.9, where 1 is the maximum)
Summary of the method: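 Estrogenic luciferase signal in VM7Luc4E2 cells is measured at 24 hour, after chemicals have been preconditioned 2 hours with PB/BNF-induced rat hepatic S9 in alginate. Gain of signal is fitted relative to 17beta-estradiol, across 0.002 - 200 uM.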

[14] = CCTE_Deisenroth_AIME_384WELL_CTox_Active: Cytotoxicity Assessment (CTOX) in CCTE's 384-well Estrogen Receptor Transactivation Assay with AIME metabolic competence (metabolism positive), Deisenroth Lab (AID 2284037; active = hit-call score of the fitted dose curve at least 0.9, where 1 is the maximum;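 also: activity means signal loss indicating cell death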)
Summary of the method: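 Cytotoxicity in VM7Luc4E2 breast cells, 24 hour, measured as protease-substrate fluorescence loss, after 2-hour metabolic conditioning with induced rat hepatic S9 in alginate microspheres. Concentrations 0.002 - 200 uM, 10 points, bidirectional fitting.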

[15] = molecular target: Estrogen receptor (Homo sapiens) (UniProt P03372); assay: CCTE_Deisenroth_AIME_384WELL_LUC_Inactive: CCTE's 384-well Estrogen Receptor Transactivation Assay without AIME metabolic competence (ERTA luciferase; metabolism negative), Deisenroth Lab (AID 2284038; active = hit-call score of the fitted dose curve at least 0.9, where 1 is the maximum;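 also: VM7Luc4E2 breast cells given medium preincubated 2 h with S9-free microspheres; hits raise estrogen receptor luciferase signal so potencies reflect agonists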)
Summary of the method: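 Chemicals (10-point series, 0.002 - 200 uM) were incubated 2 hours with alginate-water microsphere lids lacking S9, then the conditioned medium was transferred to VM7Luc4E2 breast cells for 24 hour. Luciferase induction was read by bioluminescence, fitted upward relative to 17beta-estradiol.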

[16] = CCTE_Deisenroth_AIME_384WELL_CTox_Inactive: Cytotoxicity Assessment (CTOX) in CCTE's 384-well Estrogen Receptor Transactivation Assay without AIME metabolic competence (metabolism negative), Deisenroth Lab (AID 2284039; active = hit-call score of the fitted dose curve at least 0.9, where 1 is the maximum;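 also: cell viability via live-cell protease substrate cleaved to fluorescent probe; cells exposed 24 h to medium preincubated 2 h with alginate-water beads without S9; loss of fluorescence signal means loss of viability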)
Summary of the method: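 Fluorescence from a live-cell protease substrate, read after 24 h in VM7Luc4E2 cells, indicated viability. Test medium came from a 2 h AIME step without hepatic S9 (alginate-water microspheres); concentrations spanned 0.002 - 200 uM, single technical replicate per run.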

[17] = molecular target: Estrogen receptor (Homo sapiens) (UniProt P03372); assay: CCTE_Deisenroth_AIME_384WELL_LUC_Shift: CCTE's 384-well Estrogen Receptor Transactivation Assay with AIME metabolic competence data shift (ERTA luciferase; difference in metabolism positive and negative), Deisenroth Lab (AID 2284041);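 also: shift is response with S9 minus without S9 so positive means metabolism raised ER signal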
Summary of the method: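 Test chemicals (0.002–200 uM, 10-point) were pre-incubated 2 h with alginate microspheres containing phenobarbital/beta-naphthoflavone-induced male Sprague Dawley rat liver S9 or water, then medium was transferred to VM7Luc4E2 cells for 24 h luciferase readout; shift = S9-positive minus S9-negative normalized response.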

Measured: AC50

Sequence of Estrogen receptor (Homo sapiens) (P03372 whole entry, looked up): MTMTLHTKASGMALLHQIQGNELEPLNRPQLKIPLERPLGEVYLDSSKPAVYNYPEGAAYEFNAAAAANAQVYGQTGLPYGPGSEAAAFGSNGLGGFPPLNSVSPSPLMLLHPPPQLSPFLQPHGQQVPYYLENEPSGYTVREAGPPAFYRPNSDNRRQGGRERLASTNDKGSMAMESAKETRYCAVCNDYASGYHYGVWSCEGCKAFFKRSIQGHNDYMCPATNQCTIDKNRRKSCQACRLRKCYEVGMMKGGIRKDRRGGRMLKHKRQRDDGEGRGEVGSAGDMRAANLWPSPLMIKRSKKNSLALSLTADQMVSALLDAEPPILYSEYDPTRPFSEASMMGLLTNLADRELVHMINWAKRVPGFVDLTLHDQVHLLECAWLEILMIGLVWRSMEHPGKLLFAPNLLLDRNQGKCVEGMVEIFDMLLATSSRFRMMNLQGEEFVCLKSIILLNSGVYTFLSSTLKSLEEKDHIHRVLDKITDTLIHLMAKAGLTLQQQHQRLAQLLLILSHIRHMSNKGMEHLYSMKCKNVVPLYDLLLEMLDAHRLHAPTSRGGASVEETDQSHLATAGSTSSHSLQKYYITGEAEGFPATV

NS(=O)(=O)C(F)(F)C(F)(F)C(F)(F)C(F)(F)C(F)(F)C(F)(F)C(F)(F)C(F)(F)F
inactive: [1] | [2] | [3] | [5] | [6] | [7] | [8] | [9]
active: [2] 15 µM | [3] 6.65 µM | [4] 4.13 µM and 1.93 µM

c1cc2ccc3cccc4ccc(c1)c2c34
active: [10] 42.1 µM | [16] 0.0782 µM
inactive: all other assays above

O=S(=O)(O)C(F)(F)C(F)(F)C(F)(F)C(F)(F)C(F)(F)C(F)(F)F
inactive: [13] | [1] | [2] | [14] | [15] | [16] | [3] | [17] | [4] | [5] | [6] | [7] | [8] | [9]
active: [3] 3.97 µM

Clc1ccc(C(c2ccccc2Cl)C(Cl)(Cl)Cl)cc1 (stereo not drawn)
inactive: [5] | [6] | [8]
active: [1] 2.03 µM | [2] 1.99 µM | [3] 4.03 µM | [4] 4.01 µM | [7] 7.78 µM | [9] 2.71 µM

Cc1cc(-c2ccc(N)c(C)c2)ccc1N
inactive: [14] | [16] | [17]
active: [13] 11.9 µM | [15] 15.2 µM

CCCCCCCCOC(=O)c1ccccc1C(=O)OCCCCCCCC
active: [10] 2.22 µM

Sc1ccccc1
inactive: [13] | [15] | [17]

Cc1ccccc1CO[C@@H]1C[C@@]2(C(C)C)CC[C@]1(C)O2
inactive: [14] | [16]

O=S(=O)(O)C(F)(F)C(F)(F)C(F)(F)C(F)(F)F
inactive: [1] | [2] | [3] | [5] | [6] | [7] | [8] | [9]
active: [3] 11.4 µM | [4] 8.61 µM

CCOP(=S)(OCC)SCSC(C)(C)C
inactive: [1] | [5] | [6] | [8] | [9]
active: [1] 23.4 µM | [2] 23.1 µM and 27.1 µM | [3] 18.2 µM and 16.1 µM | [4] 23.1 µM and 16.5 µM | [5] 17.4 µM | [6] 23.5 µM | [7] 23 µM and 28.4 µM | [9] 18.9 µM

Nn1cnnc1
inactive: [13] | [15]
active: [17] 72.4 µM

Cc1cc2c3c(c1)C(c1ccccc1)=N[C@@H](NC(=O)c1ccncc1)C(=O)N3CC2
inactive: [13] | [15] | [16] | [17]
